Source: PubChem BioAssay
DT40 TDP1 no CPT: qHTS for Inhibitors of human tyrosyl-DNA phosphodiesterase 1 (TDP1): qHTS in cells in absence of CPT; DT40 Tdp1-/- hTDP1 cells, no CPT, ATP luminescence, 48 h; AID 686978, 2013; Potency, µM (series often up to 46.2 µM), for the others: at the top dose activity change, negative = growth inhibition, most hits filed as inhibitors; 15% of 420,000 active; further: nearly all actives have a fitted effect of over 55% in size
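Chicken DT40 Tdp1-/- cells complemented with human TDP1, screened without camptothecin (DMSO vehicle only), 400 cells/well. Compounds pin-transferred, cells incubated at 37 °C for at least 48 hr. Growth read as ATP-dependent luminescence (CellTiter-Glo, 30 min at RT).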
RORg inh: blocks mouse ROR gamma transcriptional activity | 5.4% of 310,000 active | P51450 | Potency, µM (doses to about 53.6 µM), for the others: at the highest dose activity change, negative = inhibition, most hits filed as inhibitors | AID 2551 | Drosophila S2 Gal4-RORgamma UAS-luciferase reporter, 20 h; further: nearly all actives have a fitted effect of over 60% in size
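Using a luciferase readout, inhibitors were identified by reduced reporter activity in Drosophila cells coexpressing a copper-inducible Gal4–ROR gamma fusion and UAS-driven Photinus luciferase, incubated 20 hr after 700 uM copper sulfate.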
VP16 counter: Gal4-VP16 reporter inhibition counter-screen; Drosophila S2 Gal4-VP16 UAS-luciferase, luminescence, 20 h; Potency, µM (doses to about 53.6 µM), inactives show at the top dose activity, negative = inhibition, actives largely listed as inhibitors; 3.5% of 310,000 active; AID 2546;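 further: Gal4-VP16 expression switched on by copper sulfate through the metallothionein promoter; nearly all actives have a fitted effect of over 50% in size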
TDP1 cell CPT: growth inhibition of DT40 Tdp1-/-;hTDP1 cells with camptothecin (screen for TDP1 inhibitors); chicken DT40 Tdp1-/-;hTDP1 cells + 20 nM CPT, ATP luminescence, 48 h; Potency, µM (top dose mostly 46.2 µM), without a hit: top-dose activity change, negative = growth inhibition, hits mostly inhibitors; 12% of 420,000 active; AID 686979; further: nearly all actives have a fitted effect of over 55% in size
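Chicken DT40 Tdp1-/- cells stably complemented with human TDP1 were seeded at 400 cells/well in medium containing 20 nM camptothecin, exposed to pin-transferred compounds, and grown at 37 °C for at least 48 hr. Viability was read as ATP luminescence.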
TDP1 inh: inhibitors of human tyrosyl-DNA phosphodiesterase TDP1; Q9NUW8; recombinant TDP1, AlphaScreen DNA substrate cleavage; Potency, µM (series often up to 130 µM), without a hit: at the top dose activity change, negative = inhibition, hits mostly inhibitors; 0.28% of 350,000 active; AID 485290; further: nearly all actives have a fitted effect of over 40% in size
Target sequence (Q9NUW8 whole entry, looked up): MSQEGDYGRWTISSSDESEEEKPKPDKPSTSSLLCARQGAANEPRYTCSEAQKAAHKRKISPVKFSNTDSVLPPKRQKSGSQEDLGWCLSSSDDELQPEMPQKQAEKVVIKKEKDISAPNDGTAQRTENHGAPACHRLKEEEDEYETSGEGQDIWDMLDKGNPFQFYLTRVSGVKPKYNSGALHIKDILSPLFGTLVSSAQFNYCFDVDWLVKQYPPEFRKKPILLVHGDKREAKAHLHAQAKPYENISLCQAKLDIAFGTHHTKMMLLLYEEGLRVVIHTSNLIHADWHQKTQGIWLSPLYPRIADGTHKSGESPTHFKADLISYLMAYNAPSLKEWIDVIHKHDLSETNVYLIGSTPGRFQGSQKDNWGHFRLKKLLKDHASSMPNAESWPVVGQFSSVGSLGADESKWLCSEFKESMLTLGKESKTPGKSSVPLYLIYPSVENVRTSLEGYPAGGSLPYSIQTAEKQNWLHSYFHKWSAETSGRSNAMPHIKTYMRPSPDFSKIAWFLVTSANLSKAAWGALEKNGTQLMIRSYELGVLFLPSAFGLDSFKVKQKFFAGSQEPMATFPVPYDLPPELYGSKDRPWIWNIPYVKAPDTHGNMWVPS
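Here, a 5' biotin and 3' phosphotyrosine-FITC DNA oligonucleotide reports Tdp1 activity: intact substrate bridges AlphaScreen beads, while cleavage leaves a 3' phosphate and drops signal. All incubations at room temperature.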
Starred values were filed as active, the others as inactive; ! = not confirmed by another sample; [ ] = another dose, or the depositor's remark. Shown are actives, neighbours in structure and some others; about 19% of the full set was active somewhere. The call rests on the fitted dose curve; in most records, active means well fitted curve in the direction sought with a large enough effect; inconclusive means small, poorly fitted or top-dose-only effect, or another doubt; inactive means no such curve, though single readings can be large; an effect the other way counts as inactive or inconclusive. On the % scale 0 is the no-effect control and ±100 the full control effect; potency means the concentration at half of the fitted maximal effect.

CC(=O)Nc1ccc(N=NC2C(=O)N(C(N)=S)N=C2C)cc1 (stereo unspecified) was read as DT40 TDP1 no CPT 3%, RORg inh 5µM*, VP16 counter 8.9µM*, TDP1 cell CPT 5% and TDP1 inh 6%.
CC(OC(=O)c1cccc([N+](=O)[O-])c1)C(=O)N1CCc2ccccc21 (stereo unspecified) was read as DT40 TDP1 no CPT inconclusive, TDP1 cell CPT inconclusive and TDP1 inh 3%.
NNC(=O)c1cnn(-c2ccccc2)c1-n1cccc1 was read as DT40 TDP1 no CPT -12%, RORg inh -10%, VP16 counter 1%, TDP1 cell CPT 3% and TDP1 inh 6%.
For CCCCn1nc2cc(C(=O)NCc3ccccc3OC)ccc2c1OCC the results were DT40 TDP1 no CPT -13%, RORg inh 22%, VP16 counter -14%, TDP1 cell CPT -23% and TDP1 inh -3%.
`Cc1ccccc1-n1c(=O)cc(NCc2ccc3c(c2)OCO3)[nH]c1=O` gave DT40 TDP1 no CPT -13%, RORg inh inconclusive, VP16 counter -3%, TDP1 cell CPT -12% and TDP1 inh -8%.
`COc1ccc(C(=O)NCC(c2cccs2)S(=O)(=O)c2cccs2)cc1` (stereo unspecified) gave DT40 TDP1 no CPT 16µM*, TDP1 cell CPT inconclusive and TDP1 inh 3%.
`O=C(NC(=S)Nc1ccc(Cl)cn1)C(c1ccccc1)c1ccccc1` gave DT40 TDP1 no CPT 23µM*, RORg inh 4µM*, VP16 counter 4µM*, TDP1 cell CPT inconclusive and TDP1 inh 3%.
CC(C)n1nnc2cc(C(=O)O)ccc21 was read as RORg inh 12%, VP16 counter -7% and TDP1 inh -5%.
CCN1C(=O)CC(N2CCC(C(=O)N3CCOCC3)CC2)C1=O (stereo unspecified) was read as DT40 TDP1 no CPT 1%, RORg inh -37%, VP16 counter 2%, TDP1 cell CPT -1% and TDP1 inh 0%.
COc1ccc2cc(CN(CCO)C(=O)c3ccc(Br)cc3)c(=O)[nH]c2c1 was read as DT40 TDP1 no CPT inconclusive, RORg inh 22%, VP16 counter -27%, TDP1 cell CPT inconclusive and TDP1 inh 0%.
CCCc1cc(=O)oc2c3c(cc(OCC(=O)NCCCn4ccnc4)c12)OC(C)(C)CC3 was read as DT40 TDP1 no CPT 26µM*, RORg inh 0%, VP16 counter 7% and TDP1 cell CPT 16µM*.
For O=C(Nc1cccc(NC(=O)c2ccco2)c1)c1ccccc1 the results were DT40 TDP1 no CPT -16%, RORg inh 30%, VP16 counter 10% and TDP1 cell CPT -20%.
CCOc1ccc(N=Nc2ccc(N)cc2N)cc1 was read as DT40 TDP1 no CPT inconclusive, RORg inh 8.9µM*, VP16 counter 10µM*, TDP1 cell CPT inconclusive and TDP1 inh 20%.
COc1ccc(-c2nc(CS(=O)CC(=O)NCc3ccc(Cl)cc3)c(C)o2)cc1 (stereo unspecified) was read as DT40 TDP1 no CPT inconclusive, RORg inh 8.9µM*, VP16 counter 7%, TDP1 cell CPT inconclusive and TDP1 inh 3%.
For O=C(Nc1cccc(F)c1)C1CCN(c2nc3ccccc3nc2C(F)(F)F)CC1 the results were DT40 TDP1 no CPT 16µM*, TDP1 cell CPT 18µM* and TDP1 inh 3%.
`Cc1ccc2nc(SCC3CCCCO3)[nH]c2c1` (stereo unspecified) gave DT40 TDP1 no CPT -27%, RORg inh 5.6µM*, VP16 counter 6.3µM*, TDP1 cell CPT 2% and TDP1 inh 2%.
For COc1ccc(C(C(=O)Nc2c(C)cccc2C)N2CCN(C)CC2)cc1 (stereo unspecified) the results were DT40 TDP1 no CPT 5% and TDP1 cell CPT 12%.
Screening Cc1c(O)ccc2c(-c3ccccc3)cc(=O)oc12 returned DT40 TDP1 no CPT 15µM*, RORg inh 19%, VP16 counter 2% and TDP1 cell CPT 13µM*.
For CNC(=S)N(C)/N=C1/C(=O)N(Cc2c(Cl)cccc2Cl)c2ccccc21 the results were DT40 TDP1 no CPT 18µM*, TDP1 cell CPT 15µM* and TDP1 inh 8%.
`O=C(c1ccccc1)c1ccc(OCC(O)CN2CCN(Cc3ccccc3)CC2)cc1` (stereo unspecified) gave DT40 TDP1 no CPT 23µM*, RORg inh 31%, VP16 counter -5%, TDP1 cell CPT 21µM* and TDP1 inh 4%.
`Cc1ccc(Cc2c(C3CCCCC3)nc3c4ccccc4ccn23)cc1` gave DT40 TDP1 no CPT 23µM* and TDP1 cell CPT inconclusive.
For Cc1ccc(C2N(C)C(=O)c3ccccc3N2C)cc1 (stereo unspecified) the results were DT40 TDP1 no CPT 21µM*, RORg inh 21%, VP16 counter -3% and TDP1 cell CPT -12%.
`CN(C)CCCN(C(=O)c1ccc(Cl)s1)c1nc2cc3c(cc2s1)OCO3` gave DT40 TDP1 no CPT inconclusive, RORg inh 0%, VP16 counter inconclusive, TDP1 cell CPT inconclusive and TDP1 inh 5%.
`COc1ccc(NC(=O)CC(CC(=O)O)c2cc(OC)c(OC)c(OC)c2)cc1` (stereo unspecified) gave DT40 TDP1 no CPT -3%, RORg inh -7%, VP16 counter -2%, TDP1 cell CPT 7% and TDP1 inh 5%.
For COc1ccc(-c2cc(C(=O)N3CCN(S(=O)(=O)c4ccccc4)CC3)[nH]n2)cc1 the results were DT40 TDP1 no CPT inconclusive, RORg inh inconclusive, VP16 counter 0% and TDP1 cell CPT 21µM*.
Screening CC1(C(=O)NS(=O)(=O)C2CC2)CCCN(C(=O)c2ccccc2OC(F)(F)F)C1 (stereo unspecified) returned DT40 TDP1 no CPT 9.2µM* and TDP1 cell CPT inconclusive.
`COc1ccc(N(CC(=O)NC(C)c2ccccc2)S(=O)(=O)c2ccc(C)cc2)cc1` (stereo unspecified) gave DT40 TDP1 no CPT inconclusive, RORg inh 3%, VP16 counter -11% and TDP1 cell CPT -17%.
For COc1cc(C(=O)NC(=S)Nc2ccc3ccccc3c2)cc(OC)c1OC the results were DT40 TDP1 no CPT 23µM* and TDP1 cell CPT 23µM*.
O=C(NCc1ccc(F)cc1)c1ccc(CSc2nc3ccncc3n2Cc2ccc(F)cc2)cc1 was read as DT40 TDP1 no CPT -97%, TDP1 cell CPT 23µM* and TDP1 inh 8%.
For Cc1cccc(-n2c(O)c(C=Nc3cccc(O)c3)c3ccccc3c2=O)n1 the results were DT40 TDP1 no CPT inconclusive, RORg inh 20%, VP16 counter -14% and TDP1 cell CPT 21µM*.
`COc1cccc([C@@H]2CC=C(C(=O)O)[C@H](c3ccc(Br)cc3)N2S(=O)(=O)c2ccc(C)cc2)c1` gave DT40 TDP1 no CPT -7%, TDP1 cell CPT 0% and TDP1 inh 2%.
